Assay [1] can be described thus: CCTE_Shafer_MEA_dev_active_electrodes_number: CCTE's Neural Network Formation Assay for Number of Active Electrodes, Shafer Lab (AID 2284040; active = hit-call score of the fitted dose curve at least 0.9, where 1 is the maximum;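 for AC50: potency for loss of active electrodes versus DMSO so lower counts are hits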). In a few lines: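 Rat cortical primary cultures, 1.5 x 10^5 cells/well, PEI-coated MEA, laminin drop. Continuous exposure DIV 0–12; full media/compound change DIV 5, 9. Readout: electrodes with mean firing ≥5 spikes/min; AUC across days; loss vs DMSO.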

Assay [2] in a line: CCTE_Shafer_MEA_dev_bursting_electrodes_number: CCTE's Neural Network Formation Assay for Number of Bursting Electrodes, Shafer Lab (AID 2284043; active = hit-call score of the fitted dose curve at least 0.9, where 1 is the maximum;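 for AC50: potency is for loss of bursting electrodes relative to DMSO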). The essentials:
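Primary rat cortical neurons plated on 16-electrode MEA wells, exposed from day 0 with compound renewed at DIV 5 and 9. Electrodes bursting ≥1 burst per 2 min counted on days 5, 7, 9 and 12; trapezoidal AUC across days, fitted for loss versus DMSO.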

The nature of assay [3]: CCTE_Shafer_MEA_dev_per_burst_interspike_interval: CCTE's Neural Network Formation Assay for Burst Interspike Interval, Shafer Lab (AID 2284044).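 For AC50: potency for a decrease of within-burst interspike interval below DMSO level.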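 Note: mean spike spacing inside bursts as AUC over recordings on days 5 7 9 12.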 In a few lines:
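Developmental network-formation MEA in primary rat cortical cultures with exposure spanning days 0–12. Within-burst ISI is averaged per well and integrated across recording days by area under the curve, with DMSO as negative control baseline.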

The nature of assay [4]: CCTE_Shafer_MEA_dev_burst_duration_mean: CCTE's Neural Network Formation Assay for Mean Burst Duration, Shafer Lab (AID 2284045).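 For AC50: curve fitted for loss meaning shorter burst duration than DMSO.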 The essentials:
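Primary rat cortical neurons on 48-well 16-electrode MEA plates, exposed from day 0 with renewal at DIV 5 and 9; spontaneous activity recorded on days 5, 7, 9, 12. Well-mean burst duration across bursting electrodes, collapsed as trapezoidal AUC; DMSO baseline.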

The nature of assay [5]: CCTE_Shafer_MEA_dev_interburst_interval_mean: CCTE's Neural Network Formation Assay for Mean Interburst Interval, Shafer Lab (AID 2284046).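 Note: curve fitted for decrease in interburst interval relative to DMSO.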 In a few lines: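 Developing rat cortical networks on 48-well MEAs receive compound from the day of plating. Burst intervals from each active electrode are averaged per well, and AUC over the recording days is fitted in the negative direction against DMSO.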

Assay [6] in a line: CCTE_Shafer_MEA_dev_inter_network_spike_interval_mean: CCTE's Neural Network Formation Assay for Mean Inter-network Spike Interval, Shafer Lab (AID 2284047). The essentials: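 Rat cortical cultures, 1.5 x 10^5 cells/well on 48-well MEA plates; continuous exposure days 0–12, medium and compound refreshed DIV 5, 9. Mean time between consecutive network-spike peaks; AUC across DIV 5/7/9/12; DMSO baseline, negative fitting direction.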

Assay [7] can be described thus: CCTE_Shafer_MEA_dev_network_spike_number: CCTE's Neural Network Formation Assay for Number of Network Spikes, Shafer Lab (AID 2284048).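 For AC50: fit as a loss of signal meaning fewer network spikes than DMSO.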 The essentials:
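Primary rat cortical neurons on PEI/laminin 48-well MEA plates, dosed from plating day 0 for 12 days, renewed at DIV 5 and 9. Network spike counts recorded DIV 5, 7, 9, 12, collapsed as trapezoidal AUC; DMSO baseline.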

A short description of assay [8]: CCTE_Shafer_MEA_dev_network_spike_peak: CCTE's Neural Network Formation Assay for Mean Number of Electrodes in Network Spike, Shafer Lab (AID 2284049).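 For AC50: fitted for loss of signal meaning fewer electrodes in network spikes than DMSO.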 In a few lines: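 Network-spike peak electrode count from recordings on days 5, 7, 9 and 12 was combined as trapezoidal area under the curve. Rat cortical cultures were treated continuously from plating, with compound renewed at each feed (DIV 5, 9); fits versus DMSO.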

Assay [9] can be described thus: CCTE_Shafer_MEA_dev_spike_duration_mean: CCTE's Neural Network Formation Assay for Mean Spike Duration, Shafer Lab (AID 2284051).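 For AC50: potency for a decrease in mean network spike duration versus DMSO.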 The essentials: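 Readout is the average length of network spikes, clustered firing across electrodes, summed over DIV 5, 7, 9 and 12 as area under the curve. Neurons from rat cortex developed networks on MEA plates under continuous 12-day exposure.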

The nature of assay [10]: CCTE_Shafer_MEA_dev_network_spike_duration_std: CCTE's Neural Network Formation Assay for Standard Deviation of Network Spike Duration, Shafer Lab (AID 2284052).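 Note: hits are decreases in network spike duration SD versus DMSO vehicle.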 The essentials:
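Read-out is the trapezoidal area-under-the-curve across recordings made on days 5, 7, 9 and 12, fitted in the negative direction against DMSO baseline. Neurons were primary rat cortical cells treated from day 0, with treatment renewed at each feed.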

Assay [11] is described as follows: CCTE_Shafer_MEA_dev_per_network_spike_spike_number_mean: CCTE's Neural Network Formation Assay for Mean Number of Spikes in a Network Spike, Shafer Lab (AID 2284053).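 For AC50: fitted as decrease in spikes per network spike relative to DMSO.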 In a few lines:
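Continuous twelve-day exposure of developing rat cortical networks grown over 16 microelectrodes per well; spontaneous firing is captured at four time points, and the per-network-spike spike number is integrated over development by trapezoidal AUC.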

Assay [12] is described as follows: CCTE_Shafer_MEA_dev_per_network_spike_spike_percent: CCTE's Neural Network Formation Assay for Percent of Spikes in a Network Spike, Shafer Lab (AID 2284054). In a few lines: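 Rat primary cortical neurons were grown on 48-well MEA plates (16 electrodes/well), exposed from plating day 0 through day 12, with treatment renewed on DIV 5 and 9. Percent of spikes within 0.05 s network-spike peaks was measured, summarised as AUC across days 5, 7, 9, 12.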

A short description of assay [13]: CCTE_Shafer_MEA_acute_AB: CCTE's Alamar Blue Assay for Cytotoxicity in the Neural Acute Assay, Shafer Lab (AID 2284069; active = hit-call score of the fitted dose curve at least 0.9, where 1 is the maximum;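 note: active compounds lower the viability signal compared with DMSO wells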). In a few lines: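 Metabolic activity in chemically exposed rat cortical neurons (MEA cultures, day 13/15 post-plating) measured via CellTiter Blue resazurin reduction, 544/590 nm fluorescence; fitted relative to DMSO, with signal loss indicating reduced viability.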
(Alamar Blue is a resazurin reagent that responds to reducing activity.)

A short description of assay [14]: CCTE_Shafer_MEA_dev_LDH: CCTE's Lactate Dehydrogenase Assay for Cytotoxicity in the Neural Network Formation Assay, Shafer Lab (AID 2284068; active = hit-call score of the fitted dose curve at least 0.9, where 1 is the maximum;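 note: exposure for twelve days from plating with re-dosing on DIV 5 and 9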). In a few lines:
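Cytotoxicity companion to network-formation recordings: rat cortical neurons received compound over 12 days of development, re-dosed at DIV 5 and 9 feeds. Viability was inferred from LDH enzyme activity relative to DMSO.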

The next assay relates to DIO3 (gene 1735). The assay can be described thus: CCTE_GLTED_hDIO3: CCTE's human Deiodinase 3 (DIO3) Inhibition Assay, Great Lakes Toxicology and Ecology Division (GLTED) Lab (AID 2284055; active = hit-call score of the fitted dose curve at least 0.9, where 1 is the maximum;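 note: potency is for inhibition seen as loss of released iodide signal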). The essentials: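 Enzyme activity is tracked as iodide release from substrate by recombinant human DIO3 over 3 h with chemical present. A second Sandell-Kolthoff step converts iodide to an absorbance signal, fitted relative to DMSO.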

In another assay the test system is DIO2 (gene 1734). The assay is described as follows: CCTE_GLTED_hDIO2: CCTE's human Deiodinase 2 (DIO2) Inhibition Assay, Great Lakes Toxicology and Ecology Division (GLTED) Lab (AID 2284050; active = hit-call score of the fitted dose curve at least 0.9, where 1 is the maximum). The essentials: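 In this cell-free test, chemicals are exposed to human deiodinase type 2 for 3 hours. Released iodide is determined spectrophotometrically via the Sandell-Kolthoff method, and signal loss relative to DMSO is fitted.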

Assay [15] deals with Estrogen receptor (Homo sapiens) (UniProt P03372). The assay can be described thus: CCTE_Deisenroth_AIME_384WELL_LUC_Shift: CCTE's 384-well Estrogen Receptor Transactivation Assay with AIME metabolic competence data shift (ERTA luciferase; difference in metabolism positive and negative), Deisenroth Lab (AID 2284041).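 Note: shift is response with S9 minus without S9 so positive means metabolism raised ER signal.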 In a few lines:
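Chemicals (0.002–200 uM, 10 points) pre-incubated 2 h with alginate-encapsulated induced male Sprague Dawley rat liver S9 or S9-free, then medium applied 24 h to VM7Luc4E2 cells; luciferase. Endpoint is per-concentration difference, S9-positive minus negative.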

Among the data in PubChem BioAssay (EPA / NIEHS) are outcome and AC50 values, retold here.

Results filed as inconclusive are left out. Activity calls are given as the source filed them. Rule for the calls, unless noted: active = hit-call score of the fitted dose curve at least 0.9, where 1 is the maximum; inactive = score below 0.9.

Chain of Estrogen receptor (Homo sapiens) (P03372 whole entry, looked up): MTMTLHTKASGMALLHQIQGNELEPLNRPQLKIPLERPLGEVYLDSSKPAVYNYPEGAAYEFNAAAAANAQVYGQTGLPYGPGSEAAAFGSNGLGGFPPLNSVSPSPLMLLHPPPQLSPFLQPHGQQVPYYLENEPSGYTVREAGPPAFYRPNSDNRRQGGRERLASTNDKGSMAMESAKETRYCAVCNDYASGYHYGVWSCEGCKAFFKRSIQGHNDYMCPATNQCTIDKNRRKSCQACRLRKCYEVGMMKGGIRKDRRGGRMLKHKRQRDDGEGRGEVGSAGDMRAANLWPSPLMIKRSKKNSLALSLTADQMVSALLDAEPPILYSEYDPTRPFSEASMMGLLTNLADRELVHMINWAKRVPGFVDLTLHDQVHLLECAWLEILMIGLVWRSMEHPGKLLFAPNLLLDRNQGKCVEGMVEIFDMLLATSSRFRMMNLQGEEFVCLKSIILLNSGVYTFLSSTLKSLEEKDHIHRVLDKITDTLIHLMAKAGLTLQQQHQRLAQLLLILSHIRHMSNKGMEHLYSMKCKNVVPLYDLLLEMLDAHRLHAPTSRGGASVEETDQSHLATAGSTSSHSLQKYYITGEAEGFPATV

Turning to `O=C(O)C(F)(F)OC(F)(F)C(F)(F)OC(F)(F)C(=O)O`, the result in assay [1], in assay [2], in assay [3], in [4], in [5] and in assay [6] was inactive. Further, the call in assay [7], in assay [8], in assay [9], in [10], in assay [11] and in assay [12] was inactive.
Turning to `ClC(Cl)(Cl)c1ccccc1`, in [13], the compound was classed as inactive.
As to `O=S(=O)(c1ccc(O)cc1)c1ccc(O)cc1`, the call in [1], in assay [2], in assay [3], in assay [4], in assay [5] and in assay [6] was inactive. The compound was classed as inactive in assay [7], in assay [8], in [9], in [10], in [11] and in assay [12]. Further, the call in assay [14] was inactive.
With `O=S(=O)(F)C(F)(F)C(F)(F)C(F)(F)C(F)(F)C(F)(F)C(F)(F)C(F)(F)C(F)(F)F`, the half-maximal activity concentration (AC50) (as a rule, the concentration giving half of the maximal activity seen) with DIO3 (gene 1735) is 28.4 µM (active).
For the compound `C=CC(=O)OCC(F)(F)C(F)F`, the AC50 was 4.45 µM (active) in [1]; 4.87 µM (active) in [2]; 2.98 µM (active) in [3]; 8.76 µM (active) in [4]; 8.7 µM (active) in [5]; 9.04 µM (active) in assay [8]. In addition, the AC50 is 47.3 µM (active) with DIO2 (gene 1734); 15 µM (active) in assay [9]; 4.85 µM (active) in assay [11]; 15 µM (active) in assay [12]; 52.4 µM (active) with DIO3 (gene 1735); 8.15 µM (active) in [14]. For the same compound, the call in assay [6], in assay [7] and in assay [10] was inactive.
For `OCC(F)(F)OC(F)(F)C(F)(F)OC(F)(F)C(F)(F)OC(F)(F)F`, the compound was called inactive in assay [1], in assay [2], in assay [3], in [4], in [5] and in assay [6]. In addition, the result in assay [7], in [9], in assay [10], in assay [11], in assay [12] and in assay [14] was inactive. For the same compound, in assay [8], the concentration at half-maximal activity (AC50) was 0.818 µM (active).
As to `CCCCCCCc1ccc(O)cc1`, the AC50 with DIO2 (gene 1734) was 136 µM (active); with DIO3 (gene 1735), 81.2 µM (active).
For `CCCCOCCOP(=O)(OCCOCCCC)OCCOCCCC`, the result in [15] was inactive.
As to `O=C(O)C1C(C(=O)O)C2(Cl)C(Cl)=C(Cl)C1(Cl)C2(Cl)Cl` (centres undefined), the result in assay [3], in [4], in [5], in assay [6], in assay [7] and in assay [8] was inactive. Moreover, the outcome in assay [9], in assay [10], in assay [11], in assay [12], in assay [14] and in assay [13] was inactive.
`ClC1=C(Cl)C2(Cl)C3C(Cl)C(Cl)CC3C1(Cl)C2(Cl)Cl` (centres undefined): the AC50 in assay [1] was 5.54 µM (active); in assay [2], 7.54 µM (active); in assay [3] it was 3.93 µM (active); in assay [5] it was 7.68 µM (active); in assay [7] it was 1.98 µM (active); in [8] it was 6.76 µM (active). For the same compound, the half-maximal activity concentration (AC50) in assay [9] is 7.67 µM (active); in assay [11] it was 7.75 µM (active); in assay [12], 7.62 µM (active); in assay [14] it was 7.62 µM (active). The compound was called inactive in assay [4], in assay [6], in [10] and in assay [13].
